Common to all, as to assay type: functional
The test system of assay [1] is Plasmodium falciparum. The assay is described as follows: GSK_TCMDC: Inhibition of Plasmodium falciparum 3D7 in whole red blood cells, using parasite LDH activity as an index of growth. Test compounds present at 2uM.
The subject of assay [2] is Plasmodium falciparum. The assay is described as follows: GSK_TCMDC: Inhibition of Plasmodium falciparum Dd2 in whole red blood cells, using parasite LDH activity as an index of growth. Test compounds present at 2uM.
The test system of another assay is HepG2. The assay is described as follows: GSK_TCMDC: Percent inhibition of human HepG2 cell line. Test compounds present at 10uM.

Each structure is given as a SMILES string.

Usually Inhibition stands for how much of the control response was suppressed. A low value points to little suppression. Take `CC(Cc1ccc(NC(=O)c2ccc(CC(C)NCc3ccc(Cl)cc3)cc2)cc1)NCCc1cccc(Cl)c1` (stereo not given): the Inhibition with Plasmodium falciparum [1] is 100%; in the assay on Plasmodium falciparum [2], 75%; with HepG2, 95%.
For `CCCCNC[C@@H](O)[C@H](Cc1ccccc1)NC(=O)c1cc2c3c(c1)c(CC)cn3CCS(=O)(=O)N2C.O=CO`, in that order: 99%, 98% and 0%.
The matching figures for `O=C(Nc1ccc(S(=O)(=O)N2CCCCCC2)cc1)c1cc(-c2ccccc2O)n[nH]1`: 100%, 76% and 16%.
As for `Cc1cnc(Nc2cccc(CCN3CCOCC3)c2)nc1NC(C)C.Cl`, the results for the Inhibition with Plasmodium falciparum [1], in the assay with Plasmodium falciparum [2] and in the assay on HepG2 were 97%, 76% and 53%, respectively.
For `Cc1cc2ccccc2n1CC(=O)N1CC(C(=O)N2CCCCC2)Oc2ccccc21` (stereo not given), in that order: 99%, 77% and 0%.
For `Cc1nc2ccccc2c(O)c1[N+](=O)[O-]`, in that order: 88%, 0% and 5%.
Consider `CC1(CCc2ccccc2)N=C(Nc2ccc(Cl)cc2)N=C(N)C1c1ccc(Cl)c(Cl)c1` (stereo not given), for which the Inhibition with Plasmodium falciparum [1] was determined as 100%; in the assay with Plasmodium falciparum [2], 98%; in the assay on HepG2 it was 81%.
The matching figures for `O=C(CCCCCNC(=O)c1ccc(O)c(-c2ccc(Cl)c(Cl)c2)c1)NCc1cccc2ccccc12`: 99%, 15% and 2%.
The matching figures for `COc1ccc2c(c1)[nH]c1c(C=Cc3ccccc3)nccc12.O=[N+]([O-])O`: 91%, 6% and 19%.
In the case of `NC1=NC(c2ccccc2)(c2ccccc2)C(=O)N1Cc1ccccc1Br.O=CO`, the Inhibition in the assay with Plasmodium falciparum [1] is on record as 93%; with Plasmodium falciparum [2] it was 38%; in the assay with HepG2 it was 36%.
For `Cl.Oc1ccccc1CNCC12CC3CC(CC(C3)C1)C2`, in that order: 98%, 99% and 0%.
The matching figures for `CCOc1ccc(OCC(=O)Nc2nc(-c3ccc(OC)cc3)c(C)s2)cc1`: 99%, 98% and 0%.
For `Br.CCC(CCON1C(N)=NC(N)=NC1(C)C)c1ccc(Cl)c(Cl)c1` (stereo not given), in that order: 94%, 98% and 68%.
As for `Cc1cnc(NCCc2ccc(F)cc2)nc1NCCC(=O)Nc1ccccc1.O=C(O)C(F)(F)F`, the Inhibition with Plasmodium falciparum [1] turned out to be 89%; in the assay with Plasmodium falciparum [2] it was 17%; in the assay on HepG2, 3%.
For `COc1ccc(C2CCN(CCN3CCC(NC(=O)c4ccc(-c5cccc(C(F)(F)F)c5C(F)(F)F)cc4)CC3)CC2)c(OC)c1`, in that order: 100%, 61% and 35%.
The matching figures for `Cc1cc(N(C)CCCN2CCCCC2)nc(Nc2ccc(Cl)cc2)n1.Cl`: 100%, 82% and 7%.
The matching figures for `COc1cc(NC(=O)/C=C/c2cccc3ccoc23)ccc1OCCN(C(C)C)C(C)C.Cl`: 90%, 5% and 22%.
For the compound `O=C(CCNc1ccnc(NCCc2ccccc2)n1)Nc1ccccc1.O=C(O)C(F)(F)F`, the Inhibition was 89% in the assay with Plasmodium falciparum [1], 19% with Plasmodium falciparum [2] and 7% with HepG2.
The matching figures for `Cc1noc(C)c1CN1Cc2ccccc2OC2(CCN(Cc3c[nH]c4cnccc34)CC2)C1.O=C(O)C(F)(F)F`: 89%, 12% and 19%.
The matching figures for `CN(C)CCCn1cncc1-c1ccc2ncnc(Nc3ccc4c(cnn4Cc4ccccc4)c3)c2c1`: 100%, 77% and 17%.

These data come from ChEMBL document CHEMBL1157539, “Thousands of chemical starting points for antimalarial lead identification” (Nature, 2010).
